Source: PubChem BioAssay AID743269 (The Scripps Research Institute Molecular Screening Center, 2014)
Hit rate of the full screen: of about 370,000 compounds, about 2,400 (0.65%) were called active. The sample as a whole holds a higher share of actives than the screen did. Values without a mark were called inactive.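 The calls were made as follows: active = inhibition above the screen-wide mean plus 3 SD (cut at about 13% in these data); inactive = the rest.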

Each compound was assayed on HIV-1 integrase (with human LEDGF/p75) (assay: blockers of LEDGF/p75-dependent integrase strand transfer – biochemical, TR-FRET, high throughput, primary screen (AID 743269;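 also: signal is the Cy5 over europium emission ratio at 671 and 618 nm; 0% = plate median of compound wells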)). Details: TR-FRET IN-LEDGF/p75 DNA integration, Eu/Cy5; at 3.7 µM; hits give high values.

Structure (SMILES) | inhibition
O=C(Nc1nnc(-c2ccco2)o1)c1ccc(S(=O)(=O)N2CCOCC2)cc1 | 27% (active)
O=C1OC(NC(=O)c2ccccc2)C(N2CCOCC2)=C1Cl (stereo not drawn) | 1.92%
COC1=C[C@H](C(=O)NCCNC(C)=O)[C@H](C)[C@@H](c2ccccc2)CC1=O | -0.49%
CCCNC(=O)C1(C)CCN1C(=O)Cc1ccc(-c2ccccc2)cc1 (stereo not drawn) | 0.51%
COc1ccc(CCC(C)N2CCc3ccccc3C2)cc1 (stereo not drawn) | 0%
O=C(CC1(O)C(=O)N(CN2CCOCC2)c2ccccc21)c1ccccc1 (stereo not drawn) | 3.55%
CC(C)C(C#CC1CC1)N(Cc1ccc2c(c1)OCO2)C(N)=NC(=O)/C=C/c1cccc(C(F)(F)F)c1 (stereo not drawn) | -0.12%
COC(=O)C1CN(Cc2cn(Cc3ccc(F)cc3)nn2)CCS(=O)(=O)N1Cc1ccc(Cl)cc1 (stereo not drawn) | 0.07%
O=C(Nc1nnc(-c2ccccc2)o1)c1cccc(S(=O)(=O)N2CCOCC2)c1 | 4.42%
COC(=O)[C@]1(C#N)CC(=O)N(CC2CCCCC2)[C@@H]1c1ccccc1 | 8.17%
COCc1cc(C)nc2sc(C(=O)NC3CCCCC3)c(N)c12 | 0.63%
COCCNC(=O)c1cc2c(Br)ccc(Br)c2nc1N | -5.17%
CN(Cc1ccccc1)C(=O)CCNC(=O)Cn1cnc2ccccc2c1=O | -0.32%
COc1cc(NC(=O)C2CCCN(S(=O)(=O)c3ccc(C(C)(C)C)cc3)C2)cc(OC)c1 (stereo not drawn) | 2.62%
C[C@H]1CCC/C=C/C(=O)c2c(O)cc(O)cc2CC(=O)O1 | -2.09%
O=C(CCS(=O)(=O)c1ccccc1)Nc1ccc(Cl)c(Cl)c1 | -0.44%
O=C(CN1C(=O)c2ccccc2S1(=O)=O)N1CCc2ccccc21 | -3.85%
C=CC1=C(C(=O)O)N2C(=O)[C@@H](NC(=O)/C(=N/OCC(=O)O)c3csc(N)n3)[C@H]2SC1 | 63.4% (active)
OCCN1CCOCCOCCN(CCO)CCN(CCO)CC1 | -1.91%
COc1cc(/C=C/C(=O)n2cnc3ccccc32)cc(OC)c1OC | -2.83%
Cc1ccc(CSc2nnc(SCC(=O)NN=Cc3cc(Br)ccc3F)s2)cc1 | 3.4%
Nc1[nH]c(/C=C2/CCCCC2n2[nH]c(=O)n(-c3ccccc3)c2=O)c(Cc2ccccc2)[n+]1Cc1ccccc1 (stereo not drawn) | 3.55%
O=C(NNC(=S)NC1CCCCC1)c1ccccc1Cl | 0.05%
COc1ccc(Cn2cc(CN3CCS(=O)(=O)N(Cc4ccc(-c5cccc(Cl)c5)cc4)C(C)C3=O)nn2)cc1 (stereo not drawn) | 79.8% (active)
CCOC(=O)c1ccc(NC(=O)Cn2cnc3cc(C)c(C)cc32)cc1 | -0.18%
CC(=O)OCCN1CCCC12CCC(c1ccccc1)CC2 (stereo not drawn) | -3.46%
O=C(Nc1ccc(Br)cc1)OCCN1C(=O)CCC12CCC(c1ccccc1)CC2 (stereo not drawn) | -0.45%

Structure (SMILES) | inhibition
O=C(c1ccncc1)N1CC[C@H]2[C@H](CCCN2Cc2ccc(F)cc2)C1 | 1.57%
O=C(OCCOc1ccccc1F)c1cc(S(=O)(=O)N2CCOCC2)ccc1F | 13.4% (active)
CCCC(C(=O)OCCN(CC)CC)(c1ccccc1)c1ccccc1 | -3.9%
CC(=O)c1ccccc1NC(=O)COC(=O)C1COc2ccccc2O1 (stereo not drawn) | -3.4%
O=C(CSc1nnc(COc2ccccc2)n1-c1ccc(Cl)cc1)Nc1ccc2c(c1)OCO2 | -1.91%
CCCn1c(C)cc(/C=C(\C#N)C(=O)OCC(=O)Nc2cc(OC)c(OC)c(OC)c2)c1C | 4.46%
Oc1cccc(/C=N/Nc2ccc(Cl)nn2)c1O | 18.5% (active)
Cc1ccccc1CN1CCCCC(NC(=O)c2cccc(C#N)c2)C1=O (stereo not drawn) | -3.73%
Cc1cc2c(c(=O)n1C)C(C(C)C)C(C#N)=C(N)O2 (stereo not drawn) | 0.88%
O=C1C(=O)N(Cc2ccc(-c3ccsc3)cc2)c2ccc(OC(F)(F)F)cc21 | 0.06%
CN(Cc1ccc(F)cc1)C(=O)CN1C(=O)c2ccccc2S1(=O)=O | 18% (active)
Cc1cccc(C(=O)OC(C)CN2CCCC2)c1 (stereo not drawn) | 1.96%
COc1ccccc1C1CC(=O)n2c(nc(-c3ccccc3)c2-c2ccccc2)S1 (stereo not drawn) | -1.14%
NS(=O)(=O)c1cccc(NC(=O)COC(=O)/C=C/c2ccco2)c1 | -1.8%
C#CCCN([C@H](C(=O)OC)C(C)C)S(=O)(=O)c1ccc(F)cc1Br | -3.33%
Cc1cccc2cc3c(N)c(C(=O)N4CCCc5ccccc54)sc3nc12 | 1.54%
C=CCn1c2ccccc2c2nnc(SCc3[nH]c(=O)[nH]c3C(=O)CCCCC(=O)OCC)nc21 | 43.2% (active)
COc1cccc(C2CC(c3cccs3)=NN2C(=O)CSC2=NCCS2)c1OC (stereo not drawn) | -1.38%
CCCNC(=O)CSc1nc(Cc2ccccc2)nc2ccccc12 | -2.65%
COC(=O)[C@]12C[C@H](CC(=O)N3CCN(C(=O)C4CC4)CC3)C(=O)N(CCC3=CCCCC3)C1=C[C@H](C(C)C)O[C@@H]2C1CC1 | -2.49%
CC(C)CNS(=O)(=O)CC1NCCc2ccccc21 (stereo not drawn) | -2.87%
CN(C)c1ccc(NC(=O)NC2CCCCN(Cc3ccc(Cl)cc3)C2=O)cc1 (stereo not drawn) | 6.63%
O=C(OCCOc1ccccc1Cl)c1cc(S(=O)(=O)N2CCCCC2)ccc1N1CCOCC1 | 4.88%
O=C1C=CC(=O)N1c1ccc(N2CCCCC2)cc1 | 14.3% (active)
CC(=NCc1ccc2c(c1)OCO2)C1=C(O)c2ccccc2C1=O | 14.5% (active)
Cc1ccsc1/C=N/NC(=O)Cc1cc(=O)[nH][nH]1 | -1.18%
